Measurements published in PubChem BioAssay.
Active and inactive are the calls of the source.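 The calls were made as follows: active = compounds killing one labelled cell type while sparing the other, by normalised counts and ratio limits, not self-fluorescent; inactive = the rest.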

Test: differential killing of epithelial or mesenchymal cells, primary screen, imaging, PC-3E GFP, TEM4-18 mCherry, co-culture (AID 1345086);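 also: normalised mesenchymal count divided by normalised epithelial count so high means epithelial killing; cells exposed to compound for 72 h before imaging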
Details: imaging cell counts, at 1 µM, actives lie on both sides, counts scaled to control wells, 1 = unselective
With `O=C(O)c1cc2cc(F)ccc2[nH]1` the red/green cell ratio (normalised) was 0.92 (inactive). With `COc1ccc(-c2cc(=O)c3c(OC)c(OC)c(OC)c(OC)c3o2)cc1` the red/green cell ratio (normalised) was 1.11 (inactive). With `NC(=O)c1ccc[n+]([C@@H]2O[C@H](COP(=O)([O-])OP(=O)(O)OC[C@H]3O[C@@H](n4cnc5c(N)ncnc54)[C@H](O)[C@@H]3O)[C@@H](O)[C@H]2O)c1` the red/green cell ratio (normalised) was 0.97 (inactive). With `Cn1c(=O)[nH]c2ncn(C)c2c1=O` the red/green cell ratio (normalised) was 0.89 (inactive). For `NC1(C(=O)O)CC1`, the red/green cell ratio (normalised) was 0.8 (inactive). With `NCCCCN=C(N)N` the red/green cell ratio (normalised) was 0.84 (inactive). With `N[C@@H](Cc1cc(I)c(Oc2ccc(O)c(I)c2)c(I)c1)C(=O)O` the red/green cell ratio (normalised) was 1.24 (inactive). With `Cc1cc(C(C)(C)CC(C)(C)C)ccc1OCCOCC[N+](C)(C)Cc1ccccc1` the red/green cell ratio (normalised) was 1.11 (inactive). With `Cn1c(=O)c2[nH]c(C3CCCC3)nc2n(C)c1=O` the red/green cell ratio (normalised) was 0.82 (inactive). With `CC(=O)N1CCN(c2ccc(OCC3CO[C@](Cn4ccnc4)(c4ccc(Cl)cc4Cl)O3)cc2)CC1` (stereo partly specified) the red/green cell ratio (normalised) was 0.9 (inactive). With `NCCCCC(=O)O` the red/green cell ratio (normalised) was 0.85 (inactive). In the case of `CN[C@H](CC(=O)O)C(=O)O`, the red/green cell ratio (normalised) is reported as 1.02 (inactive). For `CN1CCc2cccc3c2C1Cc1ccc(O)c(O)c1-3` (stereo unspecified), the red/green cell ratio (normalised) was 1.13 (inactive). In the case of `COc1c2ccoc2cc2oc(=O)ccc12`, the red/green cell ratio (normalised) is reported as 0.94 (inactive). For `C=C1c2c(Cl)ccc(O)c2C(O)=C2C(=O)[C@]3(O)C(O)=C(C(N)=O)C(=O)[C@@H](N(C)C)[C@@H]3[C@@H](O)[C@H]12`, the red/green cell ratio (normalised) was 0.85 (inactive). With `NC(N)=NC(=O)c1nc(Cl)c(N2CCCCCC2)nc1N` the red/green cell ratio (normalised) was 0.8 (inactive).
